USP30 block: blocks human USP30 ubiquitin-rhodamine cleavage; Q70CQ3; purified USP30, Ub-rhodamine cleavage fluorescence; inhibition, % at 25 µM; 5.3% of 47,000 active; AID 1645860
USP17 inh: human USP17-like deubiquitinase inhibition; A8MUK1; purified USP17, Ub-rhodamine cleavage fluorescence, 3 h; inhibition, % at 50 µM; 6.5% of 47,000 active
USP28 block: blocks human USP28 ubiquitin-rhodamine cleavage | purified USP28, Ub-rhodamine cleavage fluorescence, 30 min | inhibition, % at 25 µM | 3% of 47,000 active | AID 1645857
OTUD3 block: inhibitors of human OTUD3 deubiquitinase; purified OTUD3, Ub-rhodamine fluorescence, 2 h; inhibition, % at 25 µM; Q5T2D3; 0.7% of 47,000 active
Active calls of the source: *; / = no result given. In the library only some 11% were active in any assay of this set; here they are far more common. No stated cut-off is given here; in the data, active means inhibition above about 30%; inactive means the rest.

SMILES	USP30 block	USP17 inh	USP28 block	OTUD3 block
CC(=O)Nc1cc(-c2cccnc2)cn2c(-c3ccc(S(C)(=O)=O)cc3)cnc12	-125.4	-46.0	-47.5	-30.0
CC(C)Cc1nc2sc3c(SCc4ccc(Cl)cc4)ncnc3c2c2c1COC(C)(C)C2	32.9*	17.5	13.0	20.1
Cc1ncc(CN2CCc3nc4cc(-c5ccoc5C)[nH]n4c(=O)c3C2)cn1	-58.1	-18.9	-1.1	-1.7
CC(=O)N1CCCC2(Cc3ccccc3CN2S(=O)(=O)c2ccccc2)C1 (configuration not stated)	-19.1	-7.7	-6.3	-5.3
Cc1ccccc1-c1nnc2sc(COc3ccc(Cl)cc3)nn12	80.0*	68.4*	52.7*	36.9*
O=C(c1cc(-c2ccc(Cl)cc2)n[nH]1)N1CCN(c2ccc(F)cc2)CC1	5.5	3.4	-2.0	0.1
COc1ccc(C(=O)CN2C(=O)N(c3cccc(C)c3)S(=O)(=O)c3ccccc32)cc1	1.3	-11.5	-1.9	-3.9
COc1ccc(-c2cc(C(=O)N3CCN(c4ccccn4)CC3)[nH]n2)cc1	11.5	46.4*	20.8	10.5
O=C(c1ccccn1)N1CCC(c2c[nH]c3ccccc23)(c2c[nH]c3ccccc23)CC1	-15.1	/	1.3	7.1
Cc1cc(F)ccc1NS(=O)(=O)c1ccc2c(c1)NC(=O)CC(C)S2 (configuration not stated)	3.8	-1.1	12.1	14.1
COc1ccc(Cl)cc1S(=O)(=O)N(C)CC(=O)Nc1ccc2c(c1)OCCO2	-12.5	-14.8	-6.7	-9.6
O=C(NCc1ccncc1)c1cnc2ccccc2n1	-14.3	-15.1	-10.6	-7.5
CCCCN(CC)c1ncnc2c1sc1nc(-c3ccccc3)c3c(c12)CC(C)(C)OC3	-3.0	-38.3	-1.8	-6.8
COc1ccc(Nc2ncc(C(=O)Nc3ccc(Oc4ccccc4)cc3)c3ccccc23)cc1	67.9*	19.4	14.3	24.8
CCN1CCN(CCCNC(=O)c2ccc3c(=O)n(CCc4ccccc4)c(=O)[nH]c3c2)CC1	32.1*	2.5	13.4	9.9
O=C(CSc1cn(CC(=O)N2CCCCC2)c2ccccc12)Nc1ccc2c(c1)OCO2	17.6	8.3	10.0	2.7
COc1cccc(CNC(=O)c2ccc(Cn3cncn3)cc2)c1	28.8	8.5	6.7	16.8
CNC(=O)c1c2n(c3ncccc13)CCN(S(=O)(=O)c1ccc(-c3ccccc3)cc1)C2	-22.2	51.9*	-1.8	-1.3
Cc1ccccc1NC(=O)c1c(O)c2cnn(Cc3ccccc3)c2[nH]c1=O	-244.0	35.2*	4.9	2.3
Cc1nnc(-c2cn(CC(=O)N3CCc4ccccc43)c3ccccc23)o1	-7.3	29.3	0.7	2.9
Cc1cc(=O)n(CC(=O)NCc2ccc(F)cc2Cl)c(N2CCCC2)n1	16.2	3.8	3.1	6.4
CC(C)n1c(=O)[nH]c2c(C(=O)N3CCCCC3)snc2c1=O	38.2*	18.5	13.2	15.1
COc1ccc(NC(=O)Nc2ccc(CCc3nc4ccccc4[nH]3)cc2)c(OC)c1	76.3*	59.4*	28.4	15.7
CCCN1Cc2cccc(C(=O)NCCc3ccccc3)c2C1=O	8.4	0.0	30.6*	5.3
O=C1N(Cc2ccccc2F)c2ccccc2S(=O)(=O)N1Cc1ccc(F)cc1	19.6	12.3	16.8	16.9
SMILES	USP30 block	USP17 inh	USP28 block	OTUD3 block
Cc1cc(N2CCC(NC(=O)NCc3ccc(F)cc3)C2=O)ccc1F (configuration not stated)	12.3	69.8*	3.3	7.9
Cc1cc(C(=O)N2CCCCC2)c2c(=O)n(Cc3cccc(F)c3)c(=O)n(C)c2n1	-11.3	-9.2	-11.0	-11.3
Cc1ccc(C)c(CN2C(=O)c3ccccc3S(=O)c3ccc(C(=O)NCCc4ccccc4)cc32)c1 (configuration not stated)	37.9*	8.7	26.6	7.0
Cc1ccccc1CC(=O)NCc1ccnc(C2CCCOC2)n1 (configuration not stated)	-6.3	5.9	10.8	7.7
COc1cccc(C(=O)N(CCc2ccccc2)C2CCN(CCc3ccc(Cl)cc3)CC2)c1	-21.0	-3.5	-6.1	-2.0
O=C(Nc1ccccc1)c1ccc(N2CCNC(c3ccccc3)C2)nc1 (configuration not stated)	-13.6	-12.4	-10.7	-1.1
COc1ccc(NC(=O)C2[C@@H]3C(=O)N(C4CCCCC4)C(=O)[C@@H]3[C@H]3c4ccccc4C=CN23)cc1 (some centres not stated)	-59.9	60.5*	13.0	-5.1
COc1ccc(OC)c(NC(=O)CCc2nc3ccccc3[nH]2)c1	5.4	7.9	3.3	3.6
Cc1c(CC(=O)N2CCN(c3ncccn3)CC2)c(=O)oc2cc(O)ccc12	-8.7	62.6*	-3.5	6.7
Cc1ccc(-c2cc3c(=O)n(Cc4noc(CN5CCC(C)CC5)n4)ccn3n2)cc1	37.9*	3.2	12.1	-9.0
CCc1nc(-c2cccc(NC(=O)c3ccc(C#N)cc3F)c2)no1	23.8	43.0*	51.3*	11.3
COc1ccc2c(c1)CCc1c-2n[nH]c1C(=O)N1CCN(c2ncccn2)CC1	-1.1	0.1	-2.1	-3.7
COc1ccccc1CNC(=O)[C@@H]1Cc2c([nH]c3ccccc23)C2c3ccccc3C(=O)N21 (some centres not stated)	-107.3	-21.5	-21.7	-21.3
CCN(CC)c1nc(F)c2c(c1F)S(=O)(=O)CCN2Cc1ccccc1	23.7	64.3*	15.7	15.3
COc1ccc(CC(=O)NCc2ccc3c(c2)cc(C)n3C)cc1OC	-213.0	-31.5	-55.8	-46.8
CSc1nnc(-c2csc(-c3cccc(C(F)(F)F)c3)n2)n1C	94.1*	68.0*	78.1*	7.1
Cn1cc(CN2CC[C@H]3C[C@H](C(=O)Nc4cccnc4)O[C@@H]3C2)cn1	37.0*	/	9.8	11.0
Cc1ccc(C(CNC(=O)c2cc(-c3ccc4c(c3)OCCO4)on2)N2CCCC2)cc1 (configuration not stated)	-273.0	-21.5	-25.3	-38.8
CCCC(=O)Nc1nc2ccc(CCC(=O)Nc3cccc(OC)c3)cc2s1	17.8	2.1	5.5	-1.3
COc1ccc(C(=O)Nc2ccccc2C(=O)NC(Cc2ccc(O)cc2)C(=O)NNC(=O)Cc2ccc(OC)c(OC)c2)cc1 (configuration not stated)	30.8*	31.3*	24.3	-2.1
COc1ccc(OC)c(NC(=O)c2ccc(C)c(F)c2)c1	-7.9	-5.4	-0.8	-5.7
CC1CCN(C(=O)c2cn(-c3cc(N4CCC(C)CC4)ncn3)cn2)CC1	28.1	3.3	70.8*	14.1
O=S(=O)(N[C@H]1[C@H](O)[C@H](O)C[C@@H]1c1ccncc1)c1ccccc1	14.4	-7.2	-2.0	0.0
Cc1cc(=O)n(CC(=O)NCc2ccccc2F)c2c1c(C)nn2-c1ccccc1	33.1*	61.9*	16.3	12.4
Cc1ccc(S(=O)(=O)N2CCOCC2)cc1NC(=O)C(c1ccccc1)c1ccccc1	24.8	-11.4	-4.7	7.0
O=C(Cc1nc(-c2ccccn2)n[nH]1)NCc1cccc(Cl)c1	-9.8	-77.9	-13.1	2.4
O=C(NC1CCCC1)c1cc(-c2cccnc2)n(-c2ccccc2)n1	32.5*	23.7	20.2	13.2
COc1ccc(NC(=O)[C@H](C)NC(=O)c2cc3c(OC)cccc3[nH]2)cc1Cl	69.9*	85.8*	74.2*	87.9*
COc1ccc2nc(SCC(=O)Nc3ccc(NC(C)=O)cc3)c(C)cc2c1	29.8	59.5*	7.5	13.1
